Drawing on PubChem BioAssay, this text covers composite z-score and z-score for 15 compounds.

The source made the active and inactive calls.

A short description of assay [1]: binders of probe aFSTL3 on microarray, primary screen, stem cell growth factor project, biochemical, small-molecule microarray, fluorescence 635/667 (AID 1064).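 Also: measures binding of the biotinylated anti-FSTL3 antibody to printed compounds.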 The note with it: higher = more signal.
The nature of assay [2]: binders from COS7 lysate, DM2A8 probe, primary screen, torsin A project, cell lysate, small-molecule microarray, fluorescence 635/667 (AID 1065). The note with it: higher = more signal, COS7 lysate expressing mutant human TOR1A.
The nature of assay [3]: binders of probe aFGF2 on microarray, primary screen, stem cell growth factor project, biochemical, small-molecule microarray, fluorescence 635/667 (AID 1067).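 Also: measures binding of biotinylated aFGF2 protein to printed compounds on slides; z-score merges feature fluorescence and signal-to-noise across triplicate slides.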 The note with it: higher = more signal.
Assay [4] is described as follows: binders of probe aFGF10 on microarray, primary screen, stem cell growth factor project, biochemical, small-molecule microarray, fluorescence 635/667 (AID 1071).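 Also: score merges 667 nm spot intensity and signal to noise from triplicate slides.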 The note with it: higher = more signal.
Assay [5] deals with Neurogenic locus notch homolog protein 2 (Homo sapiens) (UniProt Q04721). The assay is described as follows: Notch2 binders on small-molecule microarrays, primary screen, biochemical, small-molecule microarray, 635 nm fluorescence, stem cell growth factors (AID 1073). Particulars: Notch2 binding, higher = more signal.
Chain of Neurogenic locus notch homolog protein 2 (Homo sapiens) (Q04721 whole entry, looked up, canonical isoform): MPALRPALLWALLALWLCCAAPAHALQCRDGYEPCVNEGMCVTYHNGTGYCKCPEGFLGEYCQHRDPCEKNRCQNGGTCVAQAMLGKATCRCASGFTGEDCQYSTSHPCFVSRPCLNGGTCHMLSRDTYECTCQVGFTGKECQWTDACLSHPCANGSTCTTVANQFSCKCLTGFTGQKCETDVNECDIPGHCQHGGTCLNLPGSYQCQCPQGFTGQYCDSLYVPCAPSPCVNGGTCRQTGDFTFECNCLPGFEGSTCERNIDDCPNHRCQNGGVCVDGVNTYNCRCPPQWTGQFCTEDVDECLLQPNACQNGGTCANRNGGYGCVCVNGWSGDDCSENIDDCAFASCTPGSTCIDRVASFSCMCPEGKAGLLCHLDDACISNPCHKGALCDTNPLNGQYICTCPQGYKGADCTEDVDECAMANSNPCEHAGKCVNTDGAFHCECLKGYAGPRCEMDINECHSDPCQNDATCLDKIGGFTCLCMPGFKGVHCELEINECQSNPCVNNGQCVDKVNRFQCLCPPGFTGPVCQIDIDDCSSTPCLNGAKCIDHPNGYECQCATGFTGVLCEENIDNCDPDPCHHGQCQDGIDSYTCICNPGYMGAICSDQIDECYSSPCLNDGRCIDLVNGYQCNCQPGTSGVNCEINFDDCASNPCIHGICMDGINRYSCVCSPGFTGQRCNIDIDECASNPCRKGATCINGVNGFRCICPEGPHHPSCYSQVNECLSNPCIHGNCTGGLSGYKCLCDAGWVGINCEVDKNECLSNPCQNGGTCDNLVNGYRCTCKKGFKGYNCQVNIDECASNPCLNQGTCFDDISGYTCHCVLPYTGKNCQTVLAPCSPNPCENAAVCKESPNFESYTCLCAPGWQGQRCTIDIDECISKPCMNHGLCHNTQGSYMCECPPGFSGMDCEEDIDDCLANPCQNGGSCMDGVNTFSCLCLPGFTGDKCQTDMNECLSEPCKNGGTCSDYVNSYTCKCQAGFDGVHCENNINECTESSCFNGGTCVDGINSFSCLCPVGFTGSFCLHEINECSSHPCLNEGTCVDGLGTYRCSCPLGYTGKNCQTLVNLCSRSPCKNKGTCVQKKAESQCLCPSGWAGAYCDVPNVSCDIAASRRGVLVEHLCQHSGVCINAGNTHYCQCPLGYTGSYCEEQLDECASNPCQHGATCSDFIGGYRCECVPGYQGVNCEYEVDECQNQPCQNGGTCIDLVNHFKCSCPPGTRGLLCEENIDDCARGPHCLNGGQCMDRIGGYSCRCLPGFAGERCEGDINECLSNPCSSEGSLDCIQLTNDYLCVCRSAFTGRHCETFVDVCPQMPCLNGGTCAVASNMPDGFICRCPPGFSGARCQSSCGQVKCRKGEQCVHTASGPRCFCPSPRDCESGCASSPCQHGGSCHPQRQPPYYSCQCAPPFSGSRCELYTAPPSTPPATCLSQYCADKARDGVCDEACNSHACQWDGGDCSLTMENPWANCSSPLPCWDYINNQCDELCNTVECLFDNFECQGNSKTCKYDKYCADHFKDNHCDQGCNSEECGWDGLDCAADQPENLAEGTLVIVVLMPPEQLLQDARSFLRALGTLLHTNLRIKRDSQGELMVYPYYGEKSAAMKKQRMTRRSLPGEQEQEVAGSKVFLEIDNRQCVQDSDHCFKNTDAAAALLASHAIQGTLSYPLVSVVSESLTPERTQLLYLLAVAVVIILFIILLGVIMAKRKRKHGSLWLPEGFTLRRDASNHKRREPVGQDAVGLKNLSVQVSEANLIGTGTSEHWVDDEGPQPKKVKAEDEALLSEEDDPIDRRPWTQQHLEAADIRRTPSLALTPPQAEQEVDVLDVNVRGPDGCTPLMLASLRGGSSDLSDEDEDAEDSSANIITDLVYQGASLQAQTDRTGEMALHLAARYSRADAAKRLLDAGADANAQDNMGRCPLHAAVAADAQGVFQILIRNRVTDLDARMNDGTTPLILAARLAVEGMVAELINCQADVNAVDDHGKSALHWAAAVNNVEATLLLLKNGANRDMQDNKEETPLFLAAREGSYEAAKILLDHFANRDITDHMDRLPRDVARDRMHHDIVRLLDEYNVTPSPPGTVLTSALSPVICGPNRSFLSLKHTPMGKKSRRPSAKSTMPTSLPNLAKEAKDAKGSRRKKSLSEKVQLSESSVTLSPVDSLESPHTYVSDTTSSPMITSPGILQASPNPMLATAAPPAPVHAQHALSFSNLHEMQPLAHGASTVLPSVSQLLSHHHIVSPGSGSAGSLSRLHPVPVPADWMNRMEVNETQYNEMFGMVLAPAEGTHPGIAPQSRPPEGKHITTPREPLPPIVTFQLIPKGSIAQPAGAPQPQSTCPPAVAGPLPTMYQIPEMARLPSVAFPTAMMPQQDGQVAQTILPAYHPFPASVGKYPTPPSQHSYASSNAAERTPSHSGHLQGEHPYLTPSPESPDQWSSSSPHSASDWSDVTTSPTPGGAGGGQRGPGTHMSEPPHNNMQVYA
Assay [6] addresses Pro-neuregulin-1, membrane-bound isoform (Homo sapiens) (UniProt Q02297). The assay is described as follows: NRG1 binders on small-molecule microarrays, primary screen, psychiatric disease protein project, biochemical, small-molecule microarray, fluorescence 635/667 (AID 1075).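 Also: score combines 667 nm spot fluorescence with signal to noise.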 Particulars: NRG1 binding, 635 nm fluorescence, higher = more signal.
In assay [7] the test system is Neuregulin-1 EGF-like domain. The assay is described as follows: binders of neuregulin-1 EGF-like domain, primary screen, biochemical, small-molecule microarray, 635 nm fluorescence (AID 1081).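 Also: binding of the protein to compounds printed on small-molecule microarray slides.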 Particulars: small-molecule microarray binding, higher = more signal.
Assay [8] in a line: FRG1 promoter luciferase signal modulators, primary screen, FRG1 inhibition for FSHD, cell-based, C2C12 myotubes, firefly/Renilla luciferase, luminescence (AID 1084). Particulars: higher = more signal, called active from +8 up or from −8 down.
A short description of assay [9]: binders of probe aFST on microarray, primary screen, stem cell growth factor project, biochemical, small-molecule microarray, fluorescence 635/667 (AID 1086).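 Also: score merges 667 nm fluorescence with signal-to-noise of each printed compound spot.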 Particulars: higher = more signal.
Assay [10] in a line: binders of probe aHhip on microarray, primary screen, stem cell growth factor project, biochemical, small-molecule microarray, fluorescence 635/667 (AID 1087).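 Also: score merges spot fluorescence at 667nm with spot signal to noise ratio.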 The note with it: higher = more signal.

Chain of Pro-neuregulin-1, membrane-bound isoform (Homo sapiens) (Q02297 whole entry, looked up, the tested form may be a part, canonical isoform): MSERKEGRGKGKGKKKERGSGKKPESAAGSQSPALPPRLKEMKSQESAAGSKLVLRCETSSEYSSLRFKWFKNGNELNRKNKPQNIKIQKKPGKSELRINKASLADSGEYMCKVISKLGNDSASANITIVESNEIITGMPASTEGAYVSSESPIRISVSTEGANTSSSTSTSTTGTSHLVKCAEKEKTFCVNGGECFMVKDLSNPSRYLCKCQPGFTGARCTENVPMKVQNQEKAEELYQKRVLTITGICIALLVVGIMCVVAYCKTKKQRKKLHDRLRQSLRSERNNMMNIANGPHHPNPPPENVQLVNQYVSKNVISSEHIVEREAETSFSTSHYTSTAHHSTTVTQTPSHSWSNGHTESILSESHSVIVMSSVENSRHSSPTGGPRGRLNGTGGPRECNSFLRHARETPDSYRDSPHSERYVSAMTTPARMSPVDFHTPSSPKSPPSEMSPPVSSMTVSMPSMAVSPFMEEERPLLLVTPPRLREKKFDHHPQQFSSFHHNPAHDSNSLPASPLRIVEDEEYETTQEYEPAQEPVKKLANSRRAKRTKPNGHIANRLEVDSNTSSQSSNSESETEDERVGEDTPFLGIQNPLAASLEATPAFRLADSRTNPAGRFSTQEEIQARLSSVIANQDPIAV

Turning to `COCCOC(=O)N1C(=O)[C@@]2(c3cc(C#CCNC(N)=O)ccc31)[C@H](c1ccc(O)cc1)N1[C@H](c3ccccc3)[C@H](c3ccccc3)OC(=O)[C@H]1[C@@H]2C(=O)N1CCc2cc(OC)c(OC)cc2C1`, the composite z-score stood at 0.141 in assay [1]; 0.0344 in assay [2]; 0.0525 in assay [3]; 0.67 in [4]; 1.07 in [5]; 1.06 in assay [6]. Besides, the composite z-score in assay [7] was 0.786; in assay [9], 0.39; in [10] it was -0.0427. Moreover, the z-score in assay [8] was 0.411 (inactive).

With `CCCC=C(CCC)[C@@H](NC(=O)c1ccc(C(=O)OC)cc1)c1ccc(C(=O)OC)cc1`, the composite z-score in assay [1] was 0.0362; in assay [2] it was -0.312; in assay [3], 0.355; in assay [4], -0.327; in [5] it was 0.423; in assay [6], 0.203. Further, the composite z-score was -0.166 in [7], 0.484 in assay [9] and 2.54 in assay [10]. In addition, the z-score in [8] is 1.24 (inactive).

Regarding `CC(C)[Si]1(C(C)C)OCc2cc(-c3ccc(-c4ccc(Cl)c(Cl)c4)o3)nc(-c3ccc(Oc4ccccc4)cc3)c21`, the composite z-score in assay [1] was 0.639; in assay [2], -1.11; in assay [3] it was -0.207; in assay [4], -0.738; in assay [5], -1.78; in assay [6], -0.762. Besides, the composite z-score in assay [7] was -0.6; in assay [9] it was -0.857; in [10] it was -0.306. Moreover, in assay [8], the z-score was 1.52 (inactive).

With `COc1ccc(C(O)C2C=CC3C(=O)N(c4ccccc4)C(=O)C3N2Nc2ccccc2F)c2ccccc12` (stereo not given), the composite z-score is 1.24 in [1]; 1.08 in [2]; 0.433 in assay [3]; 1.14 in [4]; 1.72 in assay [5]; 1.79 in assay [6]. In addition, the composite z-score in [7] is 1.23; in assay [9], 1.89; in assay [10], -0.233. For the same compound, in [8], the z-score is 1.25 (inactive).

On to `O=C1O[C@H](c2ccccc2)[C@H](c2ccccc2)N2[C@H]1[C@@H](C(=O)N1CCCCCCC1)[C@]1(C(=O)Nc3ccc(C#CCCO)cc31)[C@H]2c1ccc(O)cc1`, for which the composite z-score is 3.79 in assay [1]; 2.62 in [2]; 0.978 in assay [3]; 1.4 in assay [4]; 1.79 in assay [5]; 2.79 in [6]. For the same compound, the composite z-score came to 1.42 in assay [7], 3.34 in assay [9] and 1.7 in assay [10]. Also, the z-score in [8] was -1.1 (inactive).

With `CN(C)CCCCNC(=O)[C@H]1C[C@H]2C(=O)N[C@@H](CCCCN(C)C)C(=O)N2[C@H]1c1ccc(O)cc1`, the composite z-score was -0.162 in [1]; 0.857 in [2]; -0.215 in assay [3]; 0.301 in assay [4]; -0.0742 in assay [5]; -0.121 in [6]. For the same compound, the values for the composite z-score in assay [7], in assay [9] and in [10] were 0.763, -0.349 and -0.16, respectively. The z-score in assay [8] was -0.354 (inactive).

Consider `CO[C@H]1O[C@H](CO)[C@@H](OC(=O)CCc2ccccc2)[C@@H]2OC(=O)[C@@H](Cc3ccc4ccccc4c3)C/C=C/C[C@H](Cc3ccc4ccccc4c3)C(=O)O[C@@H]12`, for which the composite z-score in [1] was -0.129; in [2], 0.693; in assay [3] it was -0.179; in assay [4] it was -0.0304; in [5], -0.641; in [6] it was 0.617. The composite z-score is -0.127 in [7], -0.354 in [9] and -0.0994 in assay [10]. For the same compound, the z-score in [8] was -1.72 (inactive).

As to `COc1cccc(C)c1NC(=O)O[C@H]1[C@H](OC(=O)Nc2ccccc2)[C@@H](OC(=O)Nc2ccccc2)[C@@H](OC)O[C@@H]1CO`, the composite z-score in assay [1] is -0.0439; in assay [2], 0.639; in [3], 0.0811; in assay [4], 1.06; in assay [5], 1.48; in assay [6], 1.81. The composite z-score in assay [7] came to 1.46; in assay [9] it was 0.837; in [10], 0.149. Besides, the z-score in [8] is 0.91 (inactive).

Turning to `C[C@]12C(=O)N(CCO)[C@@H]3C(=O)N(c4ccc(Cl)cc4)CC=CC31O[C@@H]1/C=C\CCCOC(=O)C12` (stereo not given in full), the composite z-score in assay [1] is 0.721; in assay [2], -0.581; in assay [3], -0.0985; in assay [4], -0.986; in [5], -0.759; in assay [6], 1.12. In addition, the composite z-score in assay [7] is 0.0495; in assay [9], -0.599; in assay [10] it was -0.132. Moreover, the z-score in assay [8] is 0.868 (inactive).

In the case of `CN(C)C(=O)[C@]1(CCS(=O)(=O)c2ccccc2)N=C(c2ccc(OCCCO)cc2)O[C@@H]1c1ccccc1CN=[N+]=[N-]`, the composite z-score in assay [1] is 0.04; in assay [2] it was -0.313; in [3], 0.0308; in assay [4] it was 0.849; in [5], 1.55; in assay [6], 1.14. Further, the results for the composite z-score in [7], in [9] and in [10] were 1.29, 1.07 and -0.0994, respectively. The z-score in assay [8] is -0.882 (inactive).

With `COc1c(C)cc(-c2nc(-c3ccccc3)c3c(c2C)CO[Si]3(C(C)C)C(C)C)cc1C`, the composite z-score is -0.24 in assay [1]; 0.428 in [2]; -0.134 in [3]; 0.146 in assay [4]; 0.442 in assay [5]; -0.0636 in assay [6]. The composite z-score in assay [7] is -0.104; in assay [9] it was 0.0724; in assay [10] it was -0.0994. Besides, the z-score in assay [8] is 0.232 (inactive).

`Cc1ccc(S[C@]2(C(=O)NCc3ccccc3)CC(=O)N(Cc3ccccc3Cl)[C@@H]2c2ccc(CO)cc2)cc1`: the composite z-score in assay [1] is 1.05; in assay [2] it was -0.363; in [3], -0.0639; in assay [4], 0.0799; in assay [5] it was -0.331; in assay [6] it was 1.26. Moreover, the composite z-score is 0.79 in assay [7], -0.603 in [9] and -0.353 in assay [10]. Also, in assay [8], the z-score was -3.18 (inactive).

Take `NCCCCCCNC(=O)[C@@H]1C[C@@H]2C(=O)NCC(=O)N2[C@@H]1c1cccc(OCCO)c1`: the composite z-score in [1] amounted to 0.403; in assay [2], 0.641; in [3], 0.047; in assay [4] it was 0.847; in assay [5], 1.2; in assay [6], 0.982. In addition, the composite z-score in assay [7] came to 1.22; in assay [9] it was 0.543; in assay [10], 0.385. The z-score in [8] was 0.726 (inactive).

Turning to `CN1C(=O)C2C=CC(C(O)c3ccc([N+](=O)[O-])cc3)N(Nc3ccccc3)C2C1=O` (stereo not given), the composite z-score in [1] was -0.001; in assay [2], 0.135; in assay [3], 0.235; in [4], 0.889; in assay [5], 1.62; in assay [6], 1.75. Further, the composite z-score was 1.16 in assay [7], 0.955 in assay [9] and -0.156 in assay [10]. For the same compound, the z-score in assay [8] was -0.439 (inactive).

As to `C=C(CCCC)/C(=C/C[C@@H](OC(C)=O)c1cccc(OCCO)c1)c1cc(C(=O)OC)ccc1OC`, the composite z-score is 0.289 in [1]; -0.0739 in assay [2]; -0.14 in assay [3]; 0.222 in assay [4]; 0.0199 in assay [5]; 0.361 in assay [6]. In addition, the composite z-score in assay [7] was 0.31; in assay [9] it was -0.0258; in assay [10], -0.0618. Also, the z-score in assay [8] was 0.942 (inactive).
